# Among all 190,000 compounds or so, about 790 (0.42%) were called active.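 The calls were made as follows: active = inhibition above a set limit, the median over all tested compounds plus 3 SD (cut at about 9.5% in these data); inconclusive = no clear call, values can overlap the other calls; inactive = the rest.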 The list comes from a sample in which actives are over-represented; it also holds similar structures and randomly drawn compounds.
# Tested on: HMG-CoA reductase (Enterococcus faecalis, mvaE)
# Experiment: class II HMG-CoA reductase enzyme inhibition – biochemical, Enterococcus faecalis, primary screen (AID 1066);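 also: enzyme runs in reverse so mevalonate oxidation gives rising NADPH absorbance; 0% = complete reaction with DMSO and 100% = background rate lacking mevalonate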
# Conditions: purified E. faecalis HMGR, NADPH absorbance 340 nm kinetic; at 10 µM; hits give high values
row,SMILES,inhibition
1,CCN(CC)c1ccc(S(=O)(=O)N2CCOCC2)cc1NC(=O)CSc1cccc[n+]1[O-],-6.45% (inactive)
2,COc1ccc(C(=O)NC2CCN(C(=S)Nc3ccccc3)CC2)cc1,-0.68% (inactive)
3,Cc1ccc(S(=O)(=O)N2CCOCC2)cc1NC(=O)CSc1nnc(N)s1,-3.38% (inactive)
4,COc1cccc(CC2(CO)CCN(Cc3cnc(-c4cccc(C)c4)nc3)CC2)c1,10.2% (active)
5,Cc1noc(/C=C/c2ccco2)c1S(=O)(=O)N1CCC(C(=O)Nc2ccc(Cl)cn2)CC1,0.34% (inactive)
6,CCSc1nc(-c2ccc(OC)cc2)cc(-c2ccc(OC)cc2)c1C#N,-8.44% (inactive)
7,COC(=O)C1=C(C)N(c2ccc(C)cc2)/C(=C/c2ccc(O)cc2)C1=O,1.84% (inactive)
8,S=C(NCCc1ccccc1)NCc1ccccc1Cl,1.49% (inactive)
9,O=C(O)/C=C/c1ccc(S(=O)(=O)N2CCCCCC2)cc1,-1.58% (inactive)
10,COc1ccc(CC2(CO)CCN(Cc3cnn(C)c3)CC2)cc1,1.94% (inactive)
11,O=C(COc1cccc(F)c1)Oc1ccc(C(=O)c2ccccc2)cc1,11.7% (active)
12,CCOC(=O)Cn1nnnc1C,-2.01% (inactive)
13,COC(=O)c1c(NC(C)=O)sc(C(=O)Nc2ccccc2OC)c1C,-2.99% (inactive)
14,C[C@@H](O)c1nc2ccccc2n1N,0.29% (inactive)
15,CCOC(=O)C1(Cc2cccc(OC)c2)CCN(C(C)CC(C)(C)O)CC1 (stereo not drawn),-0.39% (inactive)
16,O=C(CCc1ccccc1)Nc1ccc(NC(=O)C2CCCCC2)nc1,-5.74% (inactive)
17,Cc1ccc(CSc2nc3[nH]ncc3c(=O)[nH]2)cc1,-1.81% (inactive)
18,CC(O)c1cccc(NC(=O)Cc2cccc3ccccc23)c1 (stereo not drawn),-6.15% (inactive)
19,CN(C)/C=C/C(=O)c1cnc2sccn2c1=O,2.25% (inactive)
20,CCOc1ccc(Nc2nc(Cc3nnc(SCC(=O)c4ccc(C)cc4)o3)cs2)cc1,-4.07% (inactive)
21,C/C(=N\NS(=O)(=O)c1ccc(Cl)cc1)c1ccc(NC(=O)c2ccco2)cc1,2.58% (inactive)
22,CCN(C(=O)CSc1nnc2ccccn12)C1CCS(=O)(=O)C1 (stereo not drawn),-6.19% (inactive)

row,SMILES,inhibition
1,CC(CCn1cccn1)NC(=O)CCc1nnc(CCc2ccccc2)o1 (stereo not drawn),-1.69% (inactive)
2,O=C(N/N=C/c1ccco1)c1ccc(C(=O)N/N=C/c2ccco2)o1,3.83% (inactive)
3,CC(C)(C)C(=O)N1CCC[C@@]1(CO)C(=O)O,-3.2% (inactive)
4,O=C(Nc1cccnc1)c1ccc(Cl)cc1[N+](=O)[O-],-3.45% (inactive)
5,O=C(CSc1nnc(Cn2cnc3ccccc32)o1)c1ccccc1,-2.99% (inactive)
6,Cc1cc(C(=O)N/N=C/c2ccc(O)c([N+](=O)[O-])c2)c(C)n1-c1ccc(F)cc1,11.2% (active)
7,O=C(CCC(=O)NNc1nc2ccccc2c2nc(-c3ccccc3)nn12)NCCCN1CCCC1=O,11.7% (active)
8,NC(=O)COc1ccc(C23CC4CC(CC(C4)C2)C3)cc1,6.59% (inactive)
9,CC(=O)Nc1ccc(S(=O)(=O)N2CCCC2C(=O)O)cc1 (stereo not drawn),18.5% (active)
10,O=C(/C=C/c1ccc(Cl)cc1)Nc1ccc(S(=O)(=O)Nc2ncccn2)cc1,1.98% (inactive)
11,C/[N+]([O-])=C\c1ccc([N+](=O)[O-])o1,11% (active)
12,COc1cc(Cl)c(C)cc1NC(=O)[C@@H]1CCCN1C(=O)c1cccs1,-6.68% (inactive)
13,C=CCn1c(=NC(=O)c2cccs2)sc2cc(NC(C)=O)ccc21,-0.47% (inactive)
14,COc1ccc(-n2c(O)c(C=NCC(c3ccco3)N3CCCC3)c3ccccc3c2=O)cc1OC (stereo not drawn),3.15% (inactive)
15,Cc1cccc(C(=O)NCCCN2CCCC2=O)c1,-2.71% (inactive)
16,Fc1ccccc1CNC(=S)Nc1ccc(Cl)cc1,-0.98% (inactive)
17,COc1cc(NC(=S)N2CCCC(C)C2)cc(OC)c1OC (stereo not drawn),0.35% (inactive)
18,NS(=O)(=O)c1ccc(N2C(=O)C3C4CC(C(Br)C4Br)C3C2=O)cc1 (stereo not drawn),81.6% (active)
19,CCOC(=O)Cc1csc(NC(=O)Nc2ccccc2)n1,12.1% (active)
20,COC(=O)c1c(NC(=O)c2c(Cl)cnn2C)sc(C)c1C,11% (active)
21,FC(F)Oc1ccccc1NC(=S)Nc1cccc(Cl)c1Cl,-10.5% (inactive)

# — PubChem BioAssay AID1066 (SRMLSC, 2008)
